The structures appear in SMILES notation. Active and inactive are the calls of the source. Entries that show only a call come without a potency. The call rests on the fitted dose curve.

This experiment can be described thus: qHTS assay to identify small molecule agonists of the sonic hedgehog signaling (Shh) pathway (AID 1259368).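 Further: NIH/3T3-derived 3T3Gli1-Luc cells carrying a stable Gli1-driven firefly luciferase reporter; nearly all actives have a fitted effect of over 15% in size.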 To be noted: NIH/3T3 Gli1-Luc reporter, luciferase, 24 h; series mostly up to 92.4 µM. An excerpt: National Center for Advancing Translational Sciences [NCATS]
NIH Chemical Genomics Center [NCGC]
U.S. Environmental Protection Agency [EPA]
National Institutes of Environmental Health Sciences [NIEHS]
National Toxicology Program [NTP]
The sonic hedgehog (Shh) pathway is essential for normal embryonic development. Dysregulation of the Shh pathway can cause severe developmental defects in organs. Therefore chemicals that interfere with the pathway are potential developmental toxicants. A cell line designated 3T3Gli1-Luc (DMB/OARSA/CFSAN/FDA, Laurel, MD), a NIH/3T3 derived clone containing stably integrated Gli1-Luc reporter is used to detect chemical interference of the Shh pathway, by changes in the expression of the firefly Luc gene under the control of the Gli1 transcriptional response element. This cell line was used to screen Tox21 libraries for identifying and prioritizing the potential developmental toxicants that interfere Shh pathway.
3T3 Gli1-Luc cells were dispensed at 2,000 per well in 5uL of culture medium into white solid bottom 1536-well plates (Greiner Bio-One, Monroe, NC) using a Multidrop Combi (Thermo Scientific, Waltham, MA) dispenser. The assay plates were incubated at 37 C and 5% CO2 for 4hr, and then 23nL of compounds dissolved in DMSO and positive control were transferred using a Pintool station (Wako, San Diego, CA). The assay plates were incubated at 37C and 5% CO2 for 24hr. For luciferase read, 4uL of Amplite Luciferase reporter gene assay reagent (AAT Bioquest, Inc. Sunnyvale, CA) was added to each well of the assay plates using Flying Reagent Dispenser (FRD, Aurora Discovery, San Diego, CA) and incubated at room temperature for 30min. The luminescence signal was measured using a ViewLux plate reader (Perkin Elmer, Shelton, CT).
(In general: Quantitative high-throughput screening tests each substance at several concentrations.)
As for `CCC(C)(NC(=O)c1cc(Cl)c(C)c(Cl)c1)C(=O)CCl` (stereo not given), the Potency result was “inactive”.

In the case of `CCOP(=O)(OCC)O/C(=C/Cl)c1ccc(Cl)cc1Cl`, the Potency entry was “inactive”.

As to `BrCCCCBr`, the Potency entry was “inactive”. In the case of `O=S1(=O)OC(c2cc(Br)c(O)c(Br)c2)(c2cc(Br)c(O)c(Br)c2)c2ccccc21` it was “inactive”; in that of `O=C(NC(=O)c1c(F)cccc1F)Nc1ccc(OC(F)(F)C(F)OC(F)(F)F)c(Cl)c1` (stereo not given), “inactive”; in that of `CC1CC(CC2CCC(N)C(C)C2)CCC1N` (stereo not given), “inactive”.

For the compound `COP(=S)(OC)Oc1ccc([N+](=O)[O-])cc1Cl`, the Potency entry was “inactive”.

For the compound `C=CC(=O)OC`, the Potency result is “inactive”.

On to `CCCCN=C=O`, for which the Potency result was “inactive”. For the compound `COP(=S)(Oc1cc(Cl)c(Br)cc1Cl)c1ccccc1` (stereo not given), the Potency entry was “inactive”. In the case of `OCCCBr` it was “inactive”. In the case of `Brc1ccccc1` it was “inactive”; in that of `CCC(COC(=O)c1cc(OC)c(OC)c(OC)c1)(c1ccccc1)N(C)C` (stereo not given), “inactive”.

Turning to `O=C1NCN(c2ccccc2)C12CCN(CCCOc1ccc(F)cc1)CC2`, the Potency result was “inactive”. In the case of `CN1C(=O)NC(=O)C(C)(C2=CCCCC2)C1=O` (stereo not given) it was “inactive”; in that of `CC(C)(Cl)[N+](=O)[O-]`, “inactive”; in that of `Cc1cc(=O)[nH]o1`, “inactive”. For `O=C1C(=O)c2cccc3cccc1c23`, the Potency result was “inactive”. As to `COC1=CC(=O)O[C@@H](CCc2ccccc2)C1`, the Potency result was “inactive”. In the case of `CO/C=C(/C(=O)OC)c1ccccc1COc1cccc(C(F)(F)F)n1` it was “inactive”; in that of `N#Cc1cc(I)c(O)c(I)c1`, “inactive”. In the case of `O=NN1CCNCC1` it was “inactive”; in that of `Clc1cc(C(Cl)(Cl)Cl)cnc1Cl`, “inactive”; in that of `CC(=O)C(C)(C)C`, “inactive”.

In the case of `CCOC(=O)COc1cc(-c2nn(C)c(OC(F)F)c2Cl)c(F)cc1Cl`, the Potency result is “inactive”. In the case of `C[C@H]1CNCCc2ccc(Cl)cc21`, the Potency result is “inactive”. In the case of `CCOc1ccc(C(C)(C)COCc2cccc(Oc3ccccc3)c2)cc1` it was “inactive”; in that of `NC(=O)C(Cl)(Cl)Cl`, “inactive”. In the case of `C#CCOC(C(=O)OCCN(C)C)(c1ccccc1)c1ccccc1` it was “inactive”; in that of `C=CCOC(C)=O`, “inactive”; in that of `O=C(CBr)Nc1ccc(Cl)cc1C(=O)c1ccccc1F`, “inactive”. In the case of `O=Cc1ccc2c(c1)OCO2` it was “inactive”; in that of `N#C/C(N)=C(/N)C#N`, “inactive”.

As to `O=S(=O)(O)C(F)(F)C(F)(F)C(F)(F)C(F)(F)F`, the Potency entry was “inactive”. `COP(=S)(OC)Oc1cc(Cl)c(I)cc1Cl`: the Potency entry was “inactive”.

Consider `CCCN(CCC)c1c([N+](=O)[O-])cc(S(C)(=O)=O)cc1[N+](=O)[O-]`, for which the Potency result is “inactive”.

On to `COc1ccc(-c2ccccc2)cc1NNC(=O)OC(C)C`, for which the Potency entry was “inactive”. In the case of `O=C(OC1CCCCC1)c1ccccc1C(=O)OC1CCCCC1` it was “inactive”. In the case of `C=CC[C@]1(O)CC[C@H]2[C@@H]3CCC4=CC(=O)CCC4=C3C=C[C@@]21C` it was “inactive”; in that of `CC(C)(C)c1cc([N+](=O)[O-])cc([N+](=O)[O-])c1O`, “inactive”.

For the origin of these results see PubChem BioAssay (Tox21).
